High-throughput results from PubChem.
ELG1 genotox: qHTS screen for small molecules that induce genotoxicity in human embryonic kidney (HEK293T) cells expressing luciferase-tagged ELG1; HEK293T ELG1-luciferase reporter, luminescence, 16 h; Potency, µM (series often up to 46 µM), usual class: activators; 330,000 tested, 1.3% active; AID 504466, 2011; further: nearly all actives have a fitted effect of over 60% in size
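After overnight (16 hr) compound treatment at 37 °C, ELG1-luciferase HEK293T cells were lysed with ONE-Glo; luminescence quantified 30 min later at room temperature.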
ELG1 DNA repair: qHTS screen for small molecules that inhibit ELG1-dependent DNA repair in human embryonic kidney (HEK293T) cells expressing luciferase-tagged ELG1 | HEK293T ELG1-luciferase reporter, luminescence, 16 h; DNA damage induced by 5-fluorouridine | Potency, µM (doses to about 46.1 µM), hits mostly inhibitors | 330,000 tested, 2.3% active; further: nearly all actives have a fitted effect of over 55% in size
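HEK293T cells expressing luciferase-tagged ELG1 (2,000/well) received 5-Fluorouridine plus compound or DMSO for 16 hr at 37 °C. Luciferase was read by ONE-Glo luminescence after 30 min at room temperature.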
SMN2 splice enh: qHTS Assay for Enhancers of SMN2 Splice Variant Expression. HEK293 SMN2-luciferase splicing reporter, luminescence, 30-36 h. Potency, µM (titrated, usually from 46.1 µM), actives largely listed as activators. 210,000 tested, 2.8% active; further: nearly all actives have a fitted effect of over 55% in size
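qHTS luciferase splicing reporter: luminescence rises when SMN2 exon 7 is included in transfected HEK293 cells. Compound exposure lasted 30-36 h at 37C, with 4.5 mM final sodium butyrate as control, followed by a ONE-Glo read.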
Rab9 promoter act: qHTS Assay for Rab9 Promoter Activators | Huh7 Rab9 promoter-luciferase reporter, luminescence, 24 h | Potency, µM (top dose mostly 9.22 µM), usual class: activators | 320,000 tested, 2.8% active | AID 485297, 2010; further: nearly all actives have a fitted effect of over 60% in size
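Huh7 reporter line, Rab9 promoter upstream of luciferase. Compound exposure 24 h at 37 °C in reduced-serum medium with 10% FBS. Read-out: luminescence.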
NPC1 prom act: qHTS Assay for NPC1 Promoter Activators | Huh7 NPC1 promoter luciferase reporter, 24 h | Potency, µM (series often up to 9.22 µM), usual class: activators | 320,000 tested, 2.4% active | AID 485313, 2010; further: nearly all actives have a fitted effect of over 60% in size
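Luminescence from an NPC1 promoter-driven luciferase reporter in stably transfected Huh7 cells was measured after 24 h compound treatment at 37 °C, followed by 10 min ambient incubation with luciferase detection reagent.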
FLuc counter: qHTS profiling assay for firefly luciferase inhibitor/activator using purifed enzyme and Km concentrations of substrates (counterscreen for miR-21 project); Luciferin 4-monooxygenase (Photinus pyralis), P08659; purified FLuc, Km substrates, luminescence inhibition; Potency, µM (series often up to 57.5 µM), hits mostly inhibitors; 360,000 tested, 6.9% active; further: nearly all actives have a fitted effect of over 55% in size
Target sequence (P08659 whole entry, looked up): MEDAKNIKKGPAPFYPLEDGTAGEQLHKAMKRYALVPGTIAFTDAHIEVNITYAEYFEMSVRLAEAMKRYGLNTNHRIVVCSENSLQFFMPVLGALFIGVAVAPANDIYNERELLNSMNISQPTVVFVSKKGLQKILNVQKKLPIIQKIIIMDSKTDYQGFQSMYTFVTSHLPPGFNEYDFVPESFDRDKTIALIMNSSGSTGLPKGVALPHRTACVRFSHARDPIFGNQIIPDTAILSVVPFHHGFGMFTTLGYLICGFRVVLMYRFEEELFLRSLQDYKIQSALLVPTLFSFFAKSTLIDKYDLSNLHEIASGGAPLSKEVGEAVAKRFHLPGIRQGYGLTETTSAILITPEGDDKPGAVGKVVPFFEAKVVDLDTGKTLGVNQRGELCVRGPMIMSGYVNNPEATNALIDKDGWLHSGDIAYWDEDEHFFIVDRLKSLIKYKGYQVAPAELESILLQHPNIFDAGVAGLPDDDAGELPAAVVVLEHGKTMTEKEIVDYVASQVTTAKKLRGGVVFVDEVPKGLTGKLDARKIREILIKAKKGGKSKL
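Purified P. pyralis luciferase, 10 nM final, with Km-level 10 uM D-luciferin and 10 uM ATP in 50 mM Tris acetate pH 7.5, 10 mM Mg acetate, 0.01% Tween-20, 0.05% BSA; 6-point qHTS titration about 60 µM downward; luminescence read.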
Numbers stand for hits; . = inactive; ? = inconclusive; / = no result shown. The list is not random: actives were taken first. Their share in the collection is about 9.3%. The call rests on the fitted dose curve; in most records, active means well fitted curve in the direction sought with a large enough effect; inconclusive means small, poorly fitted or top-dose-only effect, or another doubt; inactive means no such curve, though single readings can be large; an effect the other way counts as inactive or inconclusive.

SMILES | ELG1 genotox | ELG1 DNA repair | SMN2 splice enh | Rab9 promoter act | NPC1 prom act | FLuc counter
COc1cc(NC(=O)CN2CCN(C(=O)C3CCCO3)CC2)c(OC)cc1Cl (configuration not stated) | . | . | / | . | . | .
O=C(c1cn[nH]c1)c1cc(F)ccc1O | . | 20.6µM | . | . | . | .
COc1ccc(S(=O)(=O)N2CCOCC2)cc1NC(=O)CN(C)Cc1c(F)cccc1Cl | . | 21µM | . | . | . | .
Cc1cc(/C=C2\C(=N)N3N=CSC3=NC2=O)c(C)n1Cc1ccccc1 | ? | ? | / | ? | ? | 1.3µM
Cc1ccc(-n2cc(C(=O)c3ccc(F)cc3)nn2)cc1Cl | ? | ? | 7.1µM | 0.5µM | 0.5µM | 0.24µM
O=C(NC1CC(=O)N(c2ccc(F)cc2)C1)C(c1ccccc1)c1ccccc1 (configuration not stated) | / | / | / | / | / | .
COc1ccc(Nc2nnc(SCC(=O)c3cc(C)n(CC4CCCO4)c3C)s2)cc1 (configuration not stated) | . | ? | . | . | . | 3.8µM
CC(C)(C)NC(=O)CC1C[C@H](C(=O)N2CCCCC2)[C@@]2(CCc3ccccc3)c3[nH]c4ccccc4c3CCN2C1=O (some centres not stated) | . | . | / | / | / | /
Fc1ccc(OCc2cc(-c3ccccc3)no2)cc1 | 21µM | ? | / | 3.2µM | 2.8µM | 5.4µM
CC1CC(=O)NN1C(=O)c1ccccc1 (configuration not stated) | . | . | / | . | . | .
CC(C)C(c1nnnn1Cc1cccs1)N1CCN(C(=O)c2ccco2)CC1 (configuration not stated) | . | 6.5µM | / | . | . | .
CN(C(=O)c1ccccc1C(=O)OCC(=O)c1ccc(F)cc1)c1ccccc1 | . | . | / | . | . | ?
CCc1ccccc1NC(=O)CSc1nnc(-c2cc(OC)c(OC)c(OC)c2)o1 | / | / | / | / | / | .
Cc1cc(C)n(CCNc2nc3nonc3nc2N2CCCCC2)n1 | . | . | / | . | . | .
O=C(Cc1ccccc1F)Nc1nc(-c2ccc(F)cc2)cs1 | . | . | / | ? | . | 11µM
CC(=O)c1cccc(NC(=O)Nc2ccc3c(c2)CCC3)c1 | . | ? | / | ? | ? | 2.4µM
Cc1nc2ccc(-c3nc4cc(N)ccc4o3)cc2[nH]1 | ? | ? | 2.8µM | 0.4µM | 0.4µM | 1.9µM
C=CCn1cccc(C(=O)Nc2ccc(C)cc2)c1=O | ? | ? | / | 2.8µM | 4.5µM | 11µM
COc1ccc(/C=N/NC(=O)c2nc(-c3ccccc3)cc(-c3ccccc3)n2)cc1O | . | 6.5µM | . | . | . | 1.5µM
O=C(COC(=O)/C=C/c1ccccc1Cl)NC(=O)NCc1ccccc1 | . | . | / | . | . | /
O=C(Nc1ccc2c(c1)CCCN2C(=O)c1ccccc1)c1ccccc1 | . | ? | / | ? | . | 13µM
Cc1csc(NC(=O)c2cc3c(s2)CCC3)n1 | ? | ? | 0.794µM | ? | 0.631µM | 0.849µM
Cc1ccc2c(c1)c1nc3ccccc3nc1n2C | ? | ? | / | . | . | 6.7µM
Cc1cc(C)cc(N=Cc2c(O)c3ccccc3oc2=O)c1 | . | . | . | . | . | .
CCCCOC(=O)c1sc2nc(C)cc(C)c2c1N | ? | ? | / | 2.8µM | 3.5µM | 11µM
CCCCC1(C)NC(=O)N(CC(=O)Nc2cc(S(=O)(=O)N3CCOCC3)ccc2Cl)C1=O (configuration not stated) | . | . | / | . | . | .
CCCC[C@H]1C[C@@H]1[C@@H]1N(P(=O)(c2ccccc2)c2ccccc2)C[C@@](O)(c2ccccc2)CC12CC2 | / | / | . | / | / | /
NS(=O)(=O)c1cc(C(=O)NNC(=O)c2ccc3c(c2)OCO3)ccc1Cl | . | . | / | / | / | /
COc1ccc(NC(=O)c2c(Cl)nc3ccccn23)cc1 | ? | ? | ? | 3.2µM | . | ?
